Test results as given in PubChem BioAssay (Tox21).
Results filed as inconclusive are left out. Calls of active or inactive are those of the source. Unless noted, calls come from the whole dose curve; as a rule, active = well fitted curve in the direction sought with a large enough effect in the repeat runs; inconclusive = weak or mixed curves; inactive = no such curve, though single readings can be large; an effect the other way counts as inactive or inconclusive.

Assays:
[1] = qHTS assay to identify aromatase inhibitors - cell viability counter screen (AID 743084);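 note: cells stimulated with testosterone during compound exposure; nearly all actives have a fitted effect of over 55% in size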
[2] = biological target: Aryl hydrocarbon receptor (Homo sapiens) (UniProt P35869); experiment: qHTS assay to identify small molecule that activate the aryl hydrocarbon receptor (AhR) signaling pathway (AID 743085);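 note: HG2L7.5c1 human HepG2 liver cells with stably integrated DRE-driven firefly reporter; series mostly up to about 70 µM; nearly all actives have a fitted effect of over 15% in size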
Chain of Aryl hydrocarbon receptor (Homo sapiens) (P35869 whole entry, looked up): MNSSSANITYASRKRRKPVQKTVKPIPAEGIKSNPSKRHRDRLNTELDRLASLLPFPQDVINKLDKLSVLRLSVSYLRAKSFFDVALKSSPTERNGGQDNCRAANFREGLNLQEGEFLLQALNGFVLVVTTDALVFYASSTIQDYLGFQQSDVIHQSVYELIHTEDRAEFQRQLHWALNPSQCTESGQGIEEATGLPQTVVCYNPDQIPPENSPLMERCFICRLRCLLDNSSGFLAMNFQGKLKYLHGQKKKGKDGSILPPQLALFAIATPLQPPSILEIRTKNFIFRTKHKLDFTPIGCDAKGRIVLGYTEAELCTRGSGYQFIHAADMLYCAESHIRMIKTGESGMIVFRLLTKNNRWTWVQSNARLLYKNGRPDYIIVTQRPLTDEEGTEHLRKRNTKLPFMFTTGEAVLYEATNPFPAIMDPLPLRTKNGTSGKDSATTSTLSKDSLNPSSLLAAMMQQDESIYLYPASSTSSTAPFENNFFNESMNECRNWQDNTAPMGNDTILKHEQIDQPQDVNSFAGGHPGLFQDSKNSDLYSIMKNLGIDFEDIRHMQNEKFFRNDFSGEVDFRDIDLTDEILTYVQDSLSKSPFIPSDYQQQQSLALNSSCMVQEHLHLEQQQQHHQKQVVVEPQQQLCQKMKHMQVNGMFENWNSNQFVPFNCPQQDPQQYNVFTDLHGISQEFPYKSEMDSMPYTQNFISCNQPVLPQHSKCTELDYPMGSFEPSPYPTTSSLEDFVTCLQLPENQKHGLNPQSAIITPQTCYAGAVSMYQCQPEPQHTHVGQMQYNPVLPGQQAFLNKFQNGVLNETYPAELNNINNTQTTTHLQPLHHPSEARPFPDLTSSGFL
Summary of the method: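 HepG2 cells (HG2L7.5c1) stably carrying a firefly luciferase reporter driven by 20 dioxin responsive elements were exposed to compound for 24 h at 37C after a 5 h settling period; luminescence rise (ONE-Glo) indicated activation.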

[3] = qHTS assay to identify small molecule that activate the aryl hydrocarbon receptor (AhR) signaling pathway - cell viability counter screen (AID 743086);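 note: HepG2 liver cells carrying the AhR DRE luciferase reporter; series mostly up to about 70 µM; nearly all actives have a fitted effect of over 45% in size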
Summary of the method: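 Cytotoxicity counter screen: CellTiter-Fluor signal (30 min, 37 C) in 4000 HepG2 cells/well carrying the DRE-luciferase reporter, following 24 h compound exposure at 37 C.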

[4] = biological target: Peroxisome proliferator-activated receptor gamma (Homo sapiens) (UniProt P37231); experiment: qHTS assay to identify small molecule agonists of the peroxisome proliferator-activated receptor gamma (PPARg) signaling pathway (AID 743094; active = well fitted activation curve with a large enough effect in the signal ratio in the repeat runs, not every such curve was filed as active; the % refers to the signal ratio)
Chain of Peroxisome proliferator-activated receptor gamma (Homo sapiens) (P37231 whole entry, looked up): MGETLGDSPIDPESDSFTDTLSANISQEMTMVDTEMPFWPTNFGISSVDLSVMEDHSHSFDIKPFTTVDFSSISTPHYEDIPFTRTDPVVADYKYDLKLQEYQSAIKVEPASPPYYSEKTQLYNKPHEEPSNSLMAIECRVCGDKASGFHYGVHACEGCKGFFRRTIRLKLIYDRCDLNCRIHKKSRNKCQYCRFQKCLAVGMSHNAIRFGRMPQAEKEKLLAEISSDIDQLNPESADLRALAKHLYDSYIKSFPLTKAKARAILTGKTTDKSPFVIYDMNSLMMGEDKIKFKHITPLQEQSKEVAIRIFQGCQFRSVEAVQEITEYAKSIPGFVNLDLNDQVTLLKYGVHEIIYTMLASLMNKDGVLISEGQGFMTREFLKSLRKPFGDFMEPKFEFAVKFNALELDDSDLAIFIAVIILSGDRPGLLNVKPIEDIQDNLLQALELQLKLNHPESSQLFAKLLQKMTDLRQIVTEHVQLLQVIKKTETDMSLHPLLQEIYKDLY
Summary of the method: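 GeneBLAzer PPARg UAS-bla HEK293H cells were plated, rested 5 h, then exposed to compounds for 17 h at 37C. Beta-lactamase activity was read by LiveBLAzer B/G FRET substrate fluorescence after 1 h at room temperature.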

[5] = biological target: Peroxisome proliferator-activated receptor gamma (Homo sapiens) (UniProt P37231); experiment: qHTS assay to identify small molecule antagonists of the peroxisome proliferator-activated receptor gamma (PPARg) signaling pathway (AID 743191; calls by dose curve; note: series mostly up to about 63 µM; nearly all actives have a fitted effect of over 30% in size)
Summary of the method: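 Beta-lactamase reporter under UAS control in HEK293H PPARg-bla cells; compound treatment 17 h at 37C. Read-out: fluorescence intensity after 1 h room-temperature incubation with LiveBLAzer B/G FRET substrate.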

[6] = qHTS assay to identify small molecule antagonists of the peroxisome proliferator-activated receptor gamma (PPARg) signaling pathway - cell viability counter screen (AID 743194); note: nearly all actives have a fitted effect of over 55% in size
Summary of the method: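 Viability was measured as CellTiter-Glo luminescence in GeneBLAzer PPARg UAS-bla HEK293H cells. These cells had been exposed 17 h at 37 C to compounds together with rosiglitazone at 50 nM final, with the beta-lactamase readout taken in the same wells.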

[7] = qHTS assay for small molecule agonists of the antioxidant response element (ARE) signaling pathway (AID 743202; active = well fitted activation curve with a large enough effect in the signal ratio in the repeat runs, not every such curve was filed as active; the % refers to the signal ratio)
Summary of the method: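 Quantitative high-throughput format in HepG2 cells bearing an integrated ARE-beta-lactamase reporter. Compound exposure lasted 16 h at 37 C, and fluorescence was read 2 h after adding LiveBLAzer B/G substrate at room temperature.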

[8] = qHTS assay for small molecule agonists of the antioxidant response element (ARE) signaling pathway - cell viability counter screen (AID 743203; calls by dose curve; note: nearly all actives have a fitted effect of over 55% in size)
Summary of the method: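 ARE-bla HepG2 cells were plated, rested 5 h at 37C/5% CO2, then exposed to compounds in DMSO for 16 h. Viability was read as CellTiter-Glo luminescence after 30 min at room temperature, in the same wells as the ARE screen.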

[9] = qHTS assay for small molecule activators of the heat shock response signaling pathway - cell viability counter screen (AID 743209); note: nearly all actives have a fitted effect of over 50% in size
Summary of the method: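 HSE-bla HeLa cells plated overnight, then exposed to Tox21 compounds (23 nL in DMSO) for 5 h at 37 C. After the bla reporter read, CellTiter-Glo was added in the same wells and luminescence read after 30 min at room temperature.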

[10] = qHTS assay for small molecule activators of the heat shock response signaling pathway (AID 743210; active = well fitted activation curve with a large enough effect in the signal ratio in the repeat runs, with a control signal flat, not every such curve was filed as active; the % refers to the signal ratio;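 note: HeLa cells with beta-lactamase reporter driven by heat shock elements; series mostly up to about 63 µM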)
Summary of the method: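 HeLa HSE-bla cells, overnight plating; cpd in DMSO 5 h, 37 C; LiveBLAzer B/G FRET substrate 2.5 h RT; fluorescence intensity read.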

[11] = biological target: Peroxisome proliferator-activated receptor delta (Homo sapiens) (UniProt Q03181); experiment: qHTS assay to identify small molecule agonists of the peroxisome proliferator-activated receptor delta (PPARd) signaling pathway (AID 743212; calls by dose curve)
Chain of Peroxisome proliferator-activated receptor delta (Homo sapiens) (Q03181 whole entry, looked up): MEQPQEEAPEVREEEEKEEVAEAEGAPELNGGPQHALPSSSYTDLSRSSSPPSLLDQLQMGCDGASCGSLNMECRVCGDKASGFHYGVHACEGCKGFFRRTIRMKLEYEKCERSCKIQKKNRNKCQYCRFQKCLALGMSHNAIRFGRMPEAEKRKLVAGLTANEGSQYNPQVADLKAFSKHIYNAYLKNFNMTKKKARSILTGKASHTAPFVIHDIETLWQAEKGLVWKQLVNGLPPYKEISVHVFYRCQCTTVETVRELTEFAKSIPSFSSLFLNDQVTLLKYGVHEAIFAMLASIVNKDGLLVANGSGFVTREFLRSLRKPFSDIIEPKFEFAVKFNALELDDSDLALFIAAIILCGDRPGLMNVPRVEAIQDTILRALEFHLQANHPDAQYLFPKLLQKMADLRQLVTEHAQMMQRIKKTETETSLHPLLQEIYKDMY
Summary of the method: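 HEK293H PPARd-bla cells; 5 h preincubation 37 C/5% CO2; compound (DMSO) 37 C; LiveBLAzer B/G FRET substrate 2 h RT; fluorescence intensity.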

[12] = qHTS assay to identify small molecule antagonists of the peroxisome proliferator-activated receptor delta (PPARd) signaling pathway - cell viability counter screen (AID 743213); note: nearly all actives have a fitted effect of over 50% in size
Summary of the method: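 PPARd-bla HEK293H cells (3000/well) got compound plus 300 nM L165041 agonist for 17 h at 37 C. Viability in the same wells came from CellTiter-Glo luminescence after 30 min at room temperature.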

[13] = biological target: Peroxisome proliferator-activated receptor delta (Homo sapiens) (UniProt Q03181); experiment: qHTS assay to identify small molecule antagonists of the peroxisome proliferator-activated receptor delta (PPARd) signaling pathway (AID 743215; active = well fitted inhibition curve with a large enough effect in the signal ratio in the repeat runs, not every such curve was filed as active; the % refers to the signal ratio;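 note: cells stimulated with agonist L165041 at 300 nM final during compound exposure; series mostly up to about 62 µM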)
Summary of the method: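 PPARd-bla HEK293H cells (UAS-bla reporter) preincubated 5 h, then given compound plus 300 nM final L165041 agonist for 17 h at 37 C. Beta-lactamase activity read by LiveBLAzer B/G FRET substrate fluorescence after 2 h at room temperature.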

[14] = biological target: Bile acid receptor (Homo sapiens) (UniProt Q96RI1); experiment: qHTS assay to identify small molecule antagonists of the farnesoid-X-receptor (FXR) signaling pathway (AID 743217; active = well fitted inhibition curve with a large enough effect in the signal ratio in the repeat runs, not every such curve was filed as active; the % refers to the signal ratio)
Chain of Bile acid receptor (Homo sapiens) (Q96RI1 whole entry, looked up): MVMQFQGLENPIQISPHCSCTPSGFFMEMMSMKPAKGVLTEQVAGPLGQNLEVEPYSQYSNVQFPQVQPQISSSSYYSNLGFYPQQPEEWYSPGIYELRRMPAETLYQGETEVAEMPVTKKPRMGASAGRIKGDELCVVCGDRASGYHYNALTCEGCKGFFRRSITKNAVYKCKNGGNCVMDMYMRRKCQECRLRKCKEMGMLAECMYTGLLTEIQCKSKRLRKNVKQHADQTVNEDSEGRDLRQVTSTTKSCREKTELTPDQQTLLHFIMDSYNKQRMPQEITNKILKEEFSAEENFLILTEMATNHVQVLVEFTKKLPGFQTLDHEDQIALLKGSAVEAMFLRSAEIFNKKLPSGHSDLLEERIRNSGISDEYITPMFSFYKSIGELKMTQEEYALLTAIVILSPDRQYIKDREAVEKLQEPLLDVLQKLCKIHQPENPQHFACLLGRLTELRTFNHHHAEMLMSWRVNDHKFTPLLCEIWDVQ
Summary of the method: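 FXR-UAS-bla HEK 293T cells (beta-lactamase reporter) given compound plus chenodeoxycholic acid (50 uM final), 16 h at 37C. LiveBLAzer B/G FRET substrate added for 2 h at room temperature; fluorescence read.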

[15] = qHTS assay to identify small molecule agonists of the farnesoid-X-receptor (FXR) signaling pathway - cell viability counter screen (AID 743218); note: nearly all actives have a fitted effect of over 45% in size
Summary of the method: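 FXR-UAS-bla HEK 293T cells exposed to compounds for 16 h at 37C. Cytotoxicity read in the same wells by CellTiter-Glo luminescence after 30 min at room temperature, following the beta-lactamase FRET read.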

[16] = biological target: Bile acid receptor (Homo sapiens) (UniProt Q96RI1); experiment: qHTS assay to identify small molecule agonists of the farnesoid-X-receptor (FXR) signaling pathway (AID 743220; active = well fitted activation curve with a large enough effect in the signal ratio in the repeat runs, not every such curve was filed as active; the % refers to the signal ratio)
Summary of the method: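 Beta-lactamase reporter under UAS control in GeneBLAzer FXR HEK 293T cells (5000/well) measured with LiveBLAzer FRET substrate after 2 h at room temperature. Compound exposure lasted 16 h at 37C.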

[17] = biological target: Vitamin D3 receptor (Homo sapiens) (UniProt P11473); experiment: qHTS assay to identify small molecule agonists of the vitamin D receptor (VDR) signaling pathway (AID 743222; calls by dose curve)
Chain of Vitamin D3 receptor (Homo sapiens) (P11473 whole entry, looked up): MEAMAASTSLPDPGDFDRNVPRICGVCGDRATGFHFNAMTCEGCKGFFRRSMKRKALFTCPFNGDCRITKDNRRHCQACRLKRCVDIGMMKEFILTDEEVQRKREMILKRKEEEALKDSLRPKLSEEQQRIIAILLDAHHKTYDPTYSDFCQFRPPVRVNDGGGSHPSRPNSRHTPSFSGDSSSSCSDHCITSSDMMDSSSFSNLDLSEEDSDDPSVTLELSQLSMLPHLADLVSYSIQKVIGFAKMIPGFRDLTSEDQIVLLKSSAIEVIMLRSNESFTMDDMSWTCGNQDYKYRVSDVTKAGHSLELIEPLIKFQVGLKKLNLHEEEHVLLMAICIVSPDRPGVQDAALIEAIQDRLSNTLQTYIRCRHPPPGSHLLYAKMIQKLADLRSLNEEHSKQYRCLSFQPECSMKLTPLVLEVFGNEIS
Summary of the method: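 VDR-bla cells plated 4 h at 37 C, then exposed to compounds for 16 h at 37 C. Beta-lactamase reporter activity measured by fluorescence after 2 h room-temperature loading with LiveBLAzer B/G FRET substrate.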

[18] = biological target: Vitamin D3 receptor (Homo sapiens) (UniProt P11473); experiment: qHTS assay to identify small molecule antagonists of the vitamin D receptor (VDR) signaling pathway (AID 743223; active = well fitted inhibition curve with a large enough effect in the signal ratio in the repeat runs, not every such curve was filed as active; the % refers to the signal ratio)
Summary of the method: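 VDR-bla cells were plated, incubated 4 h at 37C, then given compound and 1alpha,25-dihydroxyvitamin D3 (3 nM final). After 16 h at 37C, LiveBLAzer B/G FRET substrate was added for 2 h at room temperature and fluorescence read.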

[19] = qHTS assay to identify small molecule agonists of the peroxisome proliferator-activated receptor delta (PPARd) signaling pathway - cell viability counter screen (AID 743211); note: nearly all actives have a fitted effect of over 55% in size
Summary of the method: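 PPARd-bla HEK293H cells (UAS-beta-lactamase reporter) were treated with compounds for 17 h at 37 C. Viability was then read in the same wells by CellTiter-Glo luminescence after 30 min at room temperature.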

[20] = qHTS assay to identify small molecule antagonists of the farnesoid-X-receptor (FXR) signaling pathway - cell viability counter screen (AID 743221; active = well fitted cell-killing curve with a large enough effect in the repeat runs, not every such curve was filed as active; note: nearly all actives have a fitted effect of over 50% in size)
Summary of the method: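 FXR-UAS-bla HEK 293T cells were treated with test compounds plus chenodeoxycholic acid (50 uM final) for 16 h at 37 C. Cell viability in the same wells was then read as CellTiter-Glo luminescence after 30 min at room temperature.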

Measured: Potency

Cc1ccc([N+](=O)[O-])cc1Cl
inactive: [1] | [2] | [3] | [4] | [5] | [6] | [7] | [8] | [9] | [10] | [11] | [12] | [13] | [14] | [15] | [16] | [17] | [18]

OCCN1CCN(CCO)CC1
inactive: [1] | [2] | [3] | [4] | [5] | [6] | [7] | [8] | [9] | [10] | [19] | [11] | [12] | [13] | [15] | [20] | [17] | [18]

ICCc1ccccc1
inactive: [1] | [2] | [3] | [4] | [5] | [6] | [7] | [8] | [9] | [10] | [19] | [11] | [12] | [13] | [15] | [20] | [17] | [18]

O=Cc1ccc(F)c(Br)c1
inactive: [1] | [2] | [3] | [4] | [5] | [6] | [7] | [8] | [9] | [10] | [19] | [11] | [12] | [13] | [20] | [17] | [18]

Oc1ccccc1C=NCc1ccccc1
inactive: [1] | [2] | [3] | [4] | [5] | [6] | [7] | [8] | [9] | [10] | [19] | [11] | [12] | [13] | [14] | [15] | [16] | [20] | [17] | [18]

CCN(CC)CCNC(=O)COc1ccc(Cl)cc1
inactive: [1] | [2] | [3] | [4] | [5] | [6] | [7] | [8] | [9] | [10] | [11] | [12] | [13] | [15] | [20]

Cc1ccc([N+](=O)[O-])c(N)c1
inactive: [1] | [2] | [3] | [4] | [5] | [6] | [7] | [8] | [9] | [10] | [19] | [11] | [12] | [13] | [20] | [17] | [18]

CCOC(=O)NCCC[Si](OCC)(OCC)OCC
inactive: [1] | [2] | [3] | [4] | [5] | [6] | [7] | [8] | [9] | [10] | [19] | [11] | [12] | [13] | [20] | [17]

FC(F)(F)C(Cl)(Cl)Cl
inactive: [1] | [2] | [3] | [4] | [5] | [6] | [7] | [8] | [9] | [10] | [19] | [11] | [12] | [13] | [14] | [16] | [20] | [17]

O=C(O)c1cccc(Cl)c1Cl
inactive: [1] | [2] | [3] | [4] | [5] | [6] | [7] | [8] | [9] | [10] | [19] | [11] | [13] | [15] | [20] | [17] | [18]

CC(=O)Nc1ccc(C)c(Cl)c1
inactive: [1] | [2] | [3] | [4] | [5] | [6] | [7] | [8] | [9] | [10] | [19] | [11] | [13] | [14] | [16] | [20] | [17] | [18]

C[C@@H]1CN(c2c(F)c(N)c3c(=O)c(C(=O)O)cn(C4CC4)c3c2F)C[C@H](C)N1
inactive: [1] | [2] | [3] | [4] | [5] | [6] | [7] | [8] | [9] | [10] | [19] | [12] | [14] | [15] | [16] | [20] | [17] | [18]

CCC(=O)Nc1ccc(O)cc1
inactive: [1] | [2] | [3] | [4] | [5] | [6] | [7] | [8] | [9] | [10] | [19] | [11] | [12] | [13] | [14] | [15] | [16] | [20] | [17] | [18]

CCOc1ccc(NC(N)=O)cc1
inactive: [1] | [2] | [3] | [4] | [5] | [6] | [7] | [8] | [9] | [10] | [19] | [14] | [15] | [16] | [20] | [17]

COc1nc(C)nc(NC(=O)NS(=O)(=O)c2ccccc2OCCCl)n1
inactive: [1] | [2] | [3] | [4] | [5] | [6] | [7] | [8] | [9] | [10] | [19] | [12] | [13] | [14] | [15] | [16] | [20] | [17]
